# Source: PubChem BioAssay
# In the library only some 19% were active in any assay of this set; here they are far more common.
# AMA1 RON2 block = qHTS for Inhibitors of AMA1-RON; Towards Development of Antimalarial Drug Lead: Primary Screen. Potency, µM (highest dose often 58.2 µM), for inactives: at the highest dose activity change, negative = inhibition, most hits filed as inhibitors. AID 720542, 2013. 0.2% of 360,000 active. AlphaScreen AMA1-biotinylated RON2 peptide binding;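 also: potency is read from the fitted curve at half-maximal effect; 0% = vehicle wells and -100% = peptide control; nearly all actives have a fitted effect of over 45% in size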
#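 AMA1 (3D7) with his tag at 25 nM final met compounds first, then biotinylated RON2 peptide at 25 nM; detection used donor plus acceptor beads, 10 µg/mL apiece, read by AlphaScreen after 30 min at room temperature.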
# SARS PLpro yeast = qHTS of Yeast-based Assay for SARS-CoV PLP | AID 485353, 2010 | Potency, µM (top dose mostly 32.9 µM), for the others: at the top dose activity, positive = growth rescue, usual class: activators | S. cerevisiae expressing SARS-CoV PLpro, growth rescue | 0.19% of 330,000 active; calls by dose curve; also: potency is read from the fitted curve at half-maximal effect; 0% is about no effect; nearly all actives have a fitted effect of over 55% in size
# CHX counter-1 = Cycloheximide Counterscreen for Small Molecule Inhibitors of Shiga Toxin. max response, %. cell reporter, cycloheximide protein synthesis inhibition counterscreen. 12% of 300,000 active. AID 2314, 2010; in the data active = max response mostly above about 13%, no sharp cut-off; inactive = mostly below about 14%; also: read at 38.3 µM for the half of the compounds with a filed dose; 0% is about no effect
# Pf growth 48h = Primary qHTS for delayed death inhibitors of the malarial parasite plastid, 48 hour incubation; Potency, µM (top dose mostly 28.7 µM), for the others: top-dose activity change, negative = inhibition, usual class: inhibitors; P. falciparum luciferase growth in erythrocytes, 48 h; 5.9% of 310,000 active; also: potency is read from the fitted curve at half-maximal effect; % is scaled to controls: 0 for no effect and ±100 for the full control effect
#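 Compounds are pin-transferred into medium, infected erythrocytes (2% hematocrit, 0.1% parasitemia final) are added, and plates sit one parasite generation at 37 C in 5% CO2. Detection reagent is then added and luminescence measured.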
# Shiga toxin inh = A qHTS for Small Molecule Inhibitors of Shiga Toxin. 9.2% of 290,000 active. inhibition, % at 38.7 µM. Vero cells, Shiga toxin protein synthesis inhibition reporter; in the data active = inhibition mostly above about 28%, no sharp cut-off; inactive = mostly below about 43%; also: 0% is about no effect
# Pf growth 96h = Primary qHTS for delayed death inhibitors of the malarial parasite plastid, 96 hour incubation; P. falciparum luciferase reporter growth, 96 h; Potency, µM (series often up to 28.7 µM), for inactives: at the top dose activity change, negative = inhibition, usual class: inhibitors; 6.9% of 320,000 active; also: potency is read from the fitted curve at half-maximal effect; % is scaled to controls: 0 for no effect and ±100 for the full control effect
#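 P. falciparum expressing integrated firefly luciferase, in erythrocytes at 2% hematocrit, 0.05% parasitemia, incubated with compounds 96 h at 37 C, 5% CO2. Growth inhibition read as loss of luminescence; two-generation exposure targets delayed-death apicoplast inhibitors.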
# CHX counter-2 = Cycloheximide Counterscreen for Small Molecule Inhibitors of Shiga Toxin (Confirmatory) | shares compounds with Shiga toxin inh | Cycloheximide counterscreen, protein synthesis reporter, Shiga toxin assay | Potency, µM (series often up to 38.3 µM), for the others: at the top dose activity (activation), most hits filed as activators | 3% of 510 active | AID 2318, 2010; calls by dose curve; also: potency is read from the fitted curve at half-maximal effect; 0% is about no effect
# The depositor's hits bear a star; u = inconclusive; x = not tested or not shown; + = active, no number; [ ] = another dose, or the depositor's remark. Unless noted, calls follow the shape of the dose curve; as a rule, active = well fitted curve in the direction sought with a large enough effect; inconclusive = small, poorly fitted or top-dose-only effect, or another doubt; inactive = no such curve, though single readings can be large; an effect the other way counts as inactive or inconclusive.
SMILES,AMA1 RON2 block,SARS PLpro yeast,CHX counter-1,Pf growth 48h,Shiga toxin inh,Pf growth 96h,CHX counter-2
Cc1nn(-c2ccccc2)c(NC(=O)c2cccs2)c(-c2ccccc2Cl)c1=O,-10%,0%,-2,40%,18,4%,x
O=C(c1ccccc1)C(C(=O)N1CCCCC1)n1ccccc1=O (stereo not drawn),-6%,0%,-5,12%,-6,51%,x
CCOC(=O)C1C(C(=O)Nc2cccc(C(F)(F)F)c2)C1C(=O)NC(C)C (stereo not drawn),2%,1%,-5,484%,3,32%,x
COC(=O)/C=C/c1cccc(N(Cc2ccc(-c3ccc(N(C)C)cc3)cc2)C(=O)C2CCCCC2)c1,x,x,7,x,-4,x,x
Cc1cccc(-n2ncc3c(N4CCCc5ccccc54)ncnc32)c1,48%,-16%,31,x,39,-32%,x
O=C(COC(=O)c1ccc([N+](=O)[O-])cc1)Nc1ccccc1C(=O)NC1CC1,-3%,-27%,x,x,x,x,x
O=C(O)CNc1ccc(S(=O)(=O)C(F)(F)F)cc1[N+](=O)[O-],-1%,0%,-1,21%,23,-10%,x
CC(C)Oc1ccc(C(=O)NC(Cc2c[nH]c3ccccc23)C(=O)NN)cc1 (stereo not drawn),64%,-1%,9,16%,37*,22%,1%
Cc1noc(C)c1C(=O)OCC(=O)NCc1ccccc1,3%,4%,x,0%,x,89%,x
CCCCC(CCC(=O)O)(C(=O)OCC)c1csc(Nc2ccc(OCC)cc2)n1 (stereo not drawn),-1%,-1%,1,-27%,19,u,x
COc1ccc(CN(C)C(=O)CCN=C2NS(=O)(=O)c3ccccc32)c(OC)c1,-8%,2%,x,u,x,-4%,x
COCCOC(=O)c1c(C)oc2ccc(OC(=O)c3ccco3)cc12,3%,-56%,12,26%,+,15%,5%
Cc1cccc(C(=O)NNC(=O)c2ccccc2)c1,10%,21%,8,41%,+,34%,u
CS(=O)(=O)N(CC(=O)Nc1ccc2c(c1)OCCO2)Cc1ccccc1,2%,-3%,0,-6%,-6,x,x
Cc1nn(-c2ccc(Cl)cc2)c(N)c1C(O)(CSc1nccn1C)C(F)(F)F (stereo not drawn),-8%,-8%,13,u,69*,3%,0%
Cc1nc(-c2cccc(C(F)(F)F)c2)sc1C(=O)O,-4%,0%,11,13%,58*,31%,5%
Cn1c(=O)c2c(nc(CN3CCC(C(N)=O)CC3)n2Cc2ccccc2Cl)n(C)c1=O,-8%,1%,-3,4%,2,u,x
CC1=NN(C(=O)Cn2nc([N+](=O)[O-])c(Br)c2C)C(O)(C(F)(F)F)C1 (stereo not drawn),17%,-4%,-5,25%,-2,-17%,x
O=C(O)C/C(=C\c1cc(Br)cs1)c1nc2ccccc2o1,3%,-2%,10,48%,40*,57%,3%
NNC(=O)c1ccc(NS(=O)(=O)c2ccc(Br)cc2)cc1,x,-1%,2,-17%,28*,30%,4%
CCC(=O)N1CCc2cc(S(=O)(=O)NC(C(=O)N3CCN(c4ccc(F)cc4)CC3)C(C)C)ccc21 (stereo not drawn),-12%,1%,-3,u,17*,-2%,-3%
O=C(Oc1c(Cl)cc(Cl)c2cccnc12)c1ccco1,24%,-18%,5,u,-6,x,x
CCC(=O)Nc1ccc(C(=O)NNC(=O)c2ccccc2)cc1,0%,0%,1,40%,32*,29%,1%
CCC(=O)N1CCN(c2ccc(NC(=O)c3ccccc3)cc2)CC1,-26%,0%,10,12%,47*,17%,u
